Inconclusive results are not listed. Entries that show only a call come without a potency. Active and inactive are the calls of the source. Unless noted, the call rests on the fitted dose curve. Peptide text beside a SMILES is read from it. * marks the point of attachment. Cbz = O=C(OCc1ccccc1)*
Legend:
[1] = qHTS for Inhibitors of the Functional Ribonucleoprotein Complex (vRNP) of Lassa (LASV) Arenavirus: LASV Primary Screen - GLuc reporter signal (AID 1347082; calls by dose curve; tested in HEK293 reporter line; further: nearly all actives have a fitted effect of over 60% in size)
[2] = qHTS for Inhibitors of the Functional Ribonucleoprotein Complex (vRNP) of Lassa (LASV) Arenavirus: Viability assay - alamar blue signal for LASV Primary Screen (AID 1347083; calls by dose curve; tested in HEK293 reporter line; further: nearly all actives have a fitted effect of over 80% in size)
[3] = qHTS for Inhibitors of the Functional Ribonucleoprotein Complex (vRNP) of Lymphocytic Choriomeningitis Arenaviruses (LCMV): Viability assay - alamar blue signal for LCMV Primary Screen (AID 1347085; calls by dose curve; tested in HEK293 reporter line; further: nearly all actives have a fitted effect of over 80% in size)
[4] = molecular target: Nucleoprotein (Lymphocytic choriomeningitis virus (strain Armstrong)) (UniProt P09992); test: qHTS for Inhibitors of the Functional Ribonucleoprotein Complex (vRNP) of Lymphocytic Choriomeningitis Arenaviruses (LCMV): LCMV Primary Screen - GLuc reporter signal (AID 1347086); further: nearly all actives have a fitted effect of over 70% in size
[5] = Cytotoxicity counterscreen for inhibitors of SARS-CoV-2 cell entry (AID 1645845); further: nearly all actives have a fitted effect of over 50% in size
Outline: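 48 h compound treatment (after 1 h preincubation), HEK293-ACE2 cells, 37 C/5% CO2; ATP luminescence endpoint; normalized to cell wells and media blanks.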

[6] = Primary qHTS to identify inhibitors of SARS-CoV-2 cell entry (AID 1645846); conditions: activity change, negative = inhibition: at 57.1 µM (top of the series) unless noted; further: nearly all actives have a fitted effect of over 45% in size
Outline: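 Entry measured by luciferase signal 48 h after adding SARS-CoV-2-S pseudotyped MLV particles to HEK293-ACE2 cells preincubated 1 h with compounds. Normalisation: bald particles and spike particles.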
Potency means the concentration at half of the fitted maximal effect.

Nucleoprotein (Lymphocytic choriomeningitis virus (strain Armstrong)), sequence (P09992 whole entry, looked up): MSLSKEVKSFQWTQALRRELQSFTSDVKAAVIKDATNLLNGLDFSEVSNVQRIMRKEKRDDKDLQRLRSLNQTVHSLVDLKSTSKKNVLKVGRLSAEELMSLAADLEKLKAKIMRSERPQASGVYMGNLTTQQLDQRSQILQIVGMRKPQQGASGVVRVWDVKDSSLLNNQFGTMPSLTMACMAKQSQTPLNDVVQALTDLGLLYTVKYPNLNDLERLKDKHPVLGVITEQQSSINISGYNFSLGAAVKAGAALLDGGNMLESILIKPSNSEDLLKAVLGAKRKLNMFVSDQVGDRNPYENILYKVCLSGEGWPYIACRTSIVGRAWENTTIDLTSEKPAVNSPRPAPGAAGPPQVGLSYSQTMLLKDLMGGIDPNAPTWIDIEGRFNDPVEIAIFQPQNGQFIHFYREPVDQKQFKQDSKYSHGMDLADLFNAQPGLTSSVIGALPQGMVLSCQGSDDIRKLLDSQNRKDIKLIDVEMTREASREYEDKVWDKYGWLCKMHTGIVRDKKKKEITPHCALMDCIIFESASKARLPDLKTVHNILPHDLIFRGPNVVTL

For Cc1cn2cc(C(=O)N(C)CCO)cc(N[C@@H]3CCOc4cccc(C)c43)c2n1, the Potency [1] was “inactive”, the Potency [2] was “inactive” and the Potency [3] was “inactive”. For the same molecule, the Potency [4] was “inactive”, the Potency [5] was “inactive” and the Potency [6] was “inactive”.
With N#CC1(c2ccc(NC(=O)c3cccnc3NCc3ccncc3)cc2)CCCC1 the Potency [1] was “inactive”, the Potency [2] was “inactive” and the Potency [3] was “inactive”. The Potency [4] was “inactive”, the Potency [5] was “inactive” and the Potency [6] was “inactive”.
For CC(C)C[C@@H](N)[C@H](O)C(=O)N[C@H](C(=O)N[C@H](C(=O)N[C@@H](CC(=O)O)C(=O)O)C(C)C)C(C)C, the Potency [1] was “inactive”, the Potency [2] was “inactive” and the Potency [3] was “inactive”. The Potency [4] was “inactive”, the Potency [5] was “inactive” and the activity change, negative = inhibition [6] was -14%.
In the case of Oc1cc2c(cc1O)C1c3ccc(O)c(O)c3OCC1(O)C2 (stereo unspecified), the Potency [1] is reported as “inactive”, the Potency [2] is reported as “inactive” and the Potency [3] is reported as “inactive”. The Potency [4] was “inactive”, the Potency [5] was “inactive” and the activity change, negative = inhibition [6] was -5.64%.
With CC(C)C[C@@H](C=O)NC(=O)[C@H](CC(C)C)NC(=O)[C@H](CC(C)C)NC(=O)OCc1ccccc1 (Cbz-Leu-Leu-Leu-aldehyde) the Potency [1] was 1.93 µM (active), the Potency [2] was 4.32 µM (active) and the Potency [3] was 5.44 µM (active). For the same molecule, the Potency [4] was 3.43 µM (active), the Potency [5] was 1.12 µM (active) and the activity change, negative = inhibition [6] was -96.8%.
For C[Se]CCC(N)C(=O)O (stereo unspecified), the Potency [1] was “inactive”, the Potency [2] was “inactive” and the Potency [3] was “inactive”. For the same molecule, the Potency [4] was “inactive”, the Potency [5] was “inactive” and the activity change, negative = inhibition [6] was -2.1% [at 114 µM].
In the case of Cn1c(CNc2ccc(C(=N)N)cc2)nc2cc(C(=O)N(CCC(=O)O)c3ccccn3)ccc21, the Potency [1] is reported as “inactive”, the Potency [2] is reported as “inactive” and the Potency [3] is reported as “inactive”. The Potency [4] was “inactive”, the activity change, negative = cytotoxicity [5] was -8.56% [at 0.702 µM] (inactive) and the activity change, negative = inhibition [6] was -9.36% [at 0.702 µM].
For CCOC(=O)C1=C(N)Oc2ccc(Br)cc2C1C(C#N)C(=O)OCC (stereo unspecified), the Potency [1] was “inactive”, the Potency [2] was “inactive” and the Potency [3] was “inactive”. The Potency [4] was “inactive”, the Potency [5] was “inactive” and the activity change, negative = inhibition [6] was -18.1%.
For CC(=O)OC1C(C)OC(Oc2c(-c3ccc(O)cc3)oc3cc(O)cc(O)c3c2=O)C(O)C1OC(C)=O (stereo unspecified), the Potency [1] was “inactive”, the Potency [2] was “inactive” and the Potency [3] was “inactive”. For the same molecule, the Potency [4] was “inactive”, the Potency [5] was “inactive” and the Potency [6] was “inactive”.
With COc1ccc(CC2=NN3C([C@@H](CCc4ccccc4)[C@@H](C)O)=NC(C)C3C(=O)N2)cc1OC (stereo partly specified) the Potency [1] was “inactive”, the Potency [2] was “inactive” and the Potency [3] was “inactive”. For the same molecule, the Potency [4] was “inactive”, the Potency [5] was “inactive” and the Potency [6] was “inactive”.
With O=[N+]([O-])c1cn2c(n1)OC[C@@H](OCc1ccc(OC(F)(F)F)cc1)C2 the Potency [1] was “inactive”, the Potency [2] was “inactive” and the Potency [3] was “inactive”. The Potency [4] was “inactive”, the Potency [5] was “inactive” and the activity change, negative = inhibition [6] was -9.12%.
With COc1ccc(Nc2nccc(NCCO)n2)cc1 the Potency [1] was “inactive”, the Potency [2] was “inactive” and the Potency [3] was “inactive”. The Potency [4] was “inactive”, the Potency [5] was “inactive” and the Potency [6] was “inactive”.
For CCOc1ccccc1N=Nc1c(C)[nH]n(-c2nc(-c3ccccc3)cs2)c1=O, the Potency [1] was “inactive”, the Potency [2] was “inactive” and the Potency [3] was “inactive”. For the same molecule, the Potency [4] was “inactive”, the Potency [5] was “inactive” and the Potency [6] was “inactive”.
With CC(C)(O)CCc1ccc(OCc2cc(-c3cccc(OC(F)F)c3)c3ncccc3c2)cc1 the Potency [1] was “inactive”, the Potency [2] was “inactive” and the Potency [3] was “inactive”. The Potency [4] was “inactive”, the Potency [5] was “inactive” and the activity change, negative = inhibition [6] was -16.6%.
For C#CCN(C)CC1=Cc2ccccc2Oc2ccccc21, the Potency [1] was “inactive”, the Potency [2] was “inactive” and the Potency [3] was “inactive”. For the same molecule, the Potency [4] was “inactive”, the Potency [5] was “inactive” and the activity change, negative = inhibition [6] was 1.65%.
With c1ccc2c(Oc3nc(Nc4ccc(N5CCOCC5)cc4)c4ncn(C5CCCCC5)c4n3)cccc2c1 the Potency [1] was “inactive”, the Potency [2] was “inactive” and the Potency [3] was “inactive”. For the same molecule, the Potency [4] was “inactive”, the Potency [5] was “inactive” and the activity change, negative = inhibition [6] was -17.3%.
For Cc1ccc2c(c1)C(=O)[C@]1(O)CCN(c3ccccc3)C1=N2, the Potency [1] was “inactive”, the Potency [2] was “inactive” and the Potency [3] was “inactive”. The Potency [4] was “inactive”, the Potency [5] was “inactive” and the activity change, negative = inhibition [6] was -18.4%.
With O=C1CN2Cc3c(ccc(Cl)c3Cl)N=C2N1 the Potency [1] was “inactive”, the Potency [2] was “inactive” and the Potency [3] was “inactive”. The Potency [4] was “inactive”, the Potency [5] was “inactive” and the Potency [6] was “inactive”.
With Nc1nc2c(c(=O)[nH]1)N(C=O)[C@H](CNc1ccc(C(=O)N[C@@H](CCC(=O)O)C(=O)O)cc1)CN2 the Potency [1] was “inactive”, the Potency [2] was “inactive” and the Potency [3] was “inactive”. The Potency [4] was “inactive”, the Potency [5] was “inactive” and the Potency [6] was “inactive”.
For Cc1coc2c1C(=O)C(=O)c1c-2ccc2c1CCCC2(C)C, the Potency [1] was “inactive”, the Potency [2] was “inactive” and the Potency [3] was “inactive”. The Potency [4] was “inactive”, the Potency [5] was “inactive” and the activity change, negative = inhibition [6] was -20%.
For CN1CC(=O)NC1=NC(=O)Nc1cccc(Cl)c1, the Potency [1] was “inactive”, the Potency [2] was “inactive” and the Potency [3] was “inactive”. The Potency [4] was “inactive”, the Potency [5] was “inactive” and the activity change, negative = inhibition [6] was -1.73%.
For OCc1ccc(-c2ccc(-c3ccc(CO)s3)o2)s1, the Potency [1] was “inactive”, the Potency [2] was “inactive” and the Potency [3] was “inactive”. The Potency [4] was “inactive”, the Potency [5] was “inactive” and the Potency [6] was “inactive”.
With O=c1cc(-c2ccccc2)oc2cc(O)cc(O)c12 the Potency [1] was “inactive”, the Potency [2] was “inactive” and the Potency [3] was “inactive”. The Potency [4] was “inactive”, the Potency [5] was “inactive” and the Potency [6] was “inactive”.
For CC(Oc1ccc(O)cc1)(P(=O)(O)O)P(=O)(O)O, the Potency [1] was “inactive”, the Potency [2] was “inactive” and the Potency [3] was “inactive”. For the same molecule, the Potency [4] was “inactive”, the Potency [5] was “inactive” and the activity change, negative = inhibition [6] was -6.64%.
For O=C(O)C1=CC(O)C(O)[C@H](O)C1 (stereo partly specified), the Potency [1] was “inactive”, the Potency [2] was “inactive” and the Potency [3] was “inactive”. For the same molecule, the Potency [4] was “inactive”, the Potency [5] was “inactive” and the activity change, negative = inhibition [6] was -8.99%.
For COc1ccc(-c2ccc3ncc4c(c3c2)n(-c2ccc(N3CCNCC3)c(C(F)(F)F)c2)c(=O)n4C)cn1, the Potency [1] was 0.0022 µM (active), the Potency [2] was “inactive” and the Potency [3] was “inactive”. For the same molecule, the Potency [4] was “inactive”, the Potency [5] was 4.47 µM (active) and the Potency [6] was 3.16 µM (active).
